High-throughput results (PubChem BioAssay)
PI5P4K alpha inh – qHTS for Inhibitors of phosphatidylinositol 5-phosphate 4-kinase (PI5P4K). Phosphatidylinositol 5-phosphate 4-kinase type-2 alpha (Homo sapiens), P48426. PI5P4Kalpha enzyme, ADP-Glo luminescence, 60 min; hits give low values. max response, %. 1.2% of 330,000 active. AID 652105, 2013; active means max response of -50% or lower; inconclusive means between -30% and -50%; inactive means -30% or higher; further: value at the top dose of about 77 µM; on the % scale 0 is the no-effect control and ±100 the full control effect
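Quantitative HTS of the MLSMR library against PI5P4Kalpha with substrate. ATP added last at 5 microM final; room temperature, 60 minutes. Remaining ATP depleted, ADP converted and read as luminescence.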
LDHA inh – qHTS assay for inhibitors of human lactate dehydrogenase; purified LDHA, NADH/diaphorase-resazurin fluorescence; hits give low values; activity change, % (values are at about 110 or 230 µM); 0.15% of 480,000 active; AID 1347041, 2019; in the data active means activity change below about -30%; inconclusive means mostly about -25% to -30%;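 further: plate controls were DMSO wells for no effect and wells without enzyme for full effect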
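Human LDH5 at 2 nM final in Tris HCl pH 7.4 with 0.06 mM NADH and 0.2 mM pyruvate, reacted 5 minutes at room temperature. Remaining NADH coupled via diaphorase/resazurin; resorufin fluorescence read at 0 and 20 minutes, normalized to enzyme-free and DMSO wells.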
D3 antag – qHTS of D3 Dopamine Receptor Antagonist: qHTS; max response, negative = inhibition, %; D3R cells, DiscoveRx beta-arrestin luminescence, antagonist mode; hits give low values; 2.5% of 360,000 active; D(3) dopamine receptor (Homo sapiens), P35462; in the data active means max response below about -50%; inconclusive means no clear call, values can overlap the other calls; further: on the % scale 0 is the no-effect control and ±100 the full control effect
Target sequence (P35462 whole entry, looked up): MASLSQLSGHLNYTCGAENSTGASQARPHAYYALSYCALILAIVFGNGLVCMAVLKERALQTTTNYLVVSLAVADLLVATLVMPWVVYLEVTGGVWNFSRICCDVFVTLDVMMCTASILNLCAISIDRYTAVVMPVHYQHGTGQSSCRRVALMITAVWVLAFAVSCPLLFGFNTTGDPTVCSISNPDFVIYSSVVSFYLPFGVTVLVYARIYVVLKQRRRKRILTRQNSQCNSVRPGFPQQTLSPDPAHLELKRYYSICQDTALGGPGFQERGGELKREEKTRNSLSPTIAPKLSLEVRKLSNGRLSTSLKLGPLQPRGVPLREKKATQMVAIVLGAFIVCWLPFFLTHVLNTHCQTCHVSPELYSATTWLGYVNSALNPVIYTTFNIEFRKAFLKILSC
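Cells expressing the human receptor were seeded at 1500 cells/well, incubated overnight at 37 degrees C in 5% CO2, then exposed to library compounds with dopamine controls for 90 minutes at 37 degrees C before luminescent detection.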
PI4K2A block – qHTS for small molecular inhibitors of PI4K2A | AID 1346378, 2018 | Phosphatidylinositol 4-kinase type 2-alpha (Homo sapiens), Q9BTU6 | activity change, negative = inhibition, % at 76.9 µM | 0.13% of 420,000 active | purified PI4K2A, ADP-Glo luminescence, 1 h; hits give low values; in the data active means activity change below about -50%; inconclusive means mostly about -30% to -49%;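 further: -100% = wells without enzyme as full effect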
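In this quantitative HTS, ADP production by PI4K2A was quantified luminescently after 1 h at ambient temperature; 100 microM adenosine served as plate-quality control.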
DRD3 agonist – qHTS of D3 Dopamine Receptor Agonist: qHTS; D3R DiscoveRx beta-arrestin cells, luminescence, 90 min; max activation, %; 0.58% of 410,000 active; in the data active means max activation above about 30%; further: 0% is about no effect
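Cells at 1500/well, incubated overnight, then treated with pinned compounds (dopamine as control) for 90 min at 37 degrees C. DiscoveRx reagent added for 30 - 60 minutes at room temperature; luminescence read.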
Numbers without * were called inactive; ? = inconclusive; · = not tested or not shown. Only some compounds are listed: those with a hit (about 3.3% of all), similar ones and a draw of the others.

SMILES | PI5P4K alpha inh | LDHA inh | D3 antag | PI4K2A block | DRD3 agonist
COCCNC(=O)c1ccc2c3n(nc2c1)-c1ccc(C)cc1CO3 | -6 | 1 | 25 | 1 | 5
COc1ccc2c(C)c(CC(=O)N3CCN(C(=O)C4COc5ccccc5O4)CC3)c(=O)oc2c1C (configuration not stated) | -11 | -1 | 26 | 7 | 2
CCN1CCN(C(=O)Cn2c(=O)sc3ccccc32)CC1 | -3 | -6 | -98* | -1 | 4
CC1(c2ccc([N+](=O)[O-])cc2)NC(=O)N(CC(=O)Nc2ccc(N3CCCCC3)cc2)C1=O (configuration not stated) | -6 | -1 | -51* | 2 | -11
COc1cc(CNCc2ccccc2)c(Br)cc1OC1CCCC1 | 28 | -3 | -62* | 2 | -18
O=C1c2cc(Br)ccc2N(Cc2ccc(Br)cc2)S(=O)(=O)C1c1cc(Cl)c(Cl)cc1[N+](=O)[O-] (configuration not stated) | -61* | -43* | 4 | -4 | 7
O=C(CN1C(=O)N/C(=C\c2ccccc2OCc2ccc(C(=O)O)cc2)C1=O)Nc1ccc(F)cc1 | -13 | -14 | -23 | -3 | 4
Cc1cccc(C)c1NC(=O)CN(C)C(=O)CSc1nccn1-c1ccc(Br)cc1 | · | 4 | · | · | ·
O=C(O)CSc1ccc(NC(=O)Nc2ccccc2F)cc1 | ? | -2 | -2 | -54* | -2
CCc1ccccc1-n1c2c(cc(C#N)c1=O)C(=O)CC(c1ccccc1)C2 (configuration not stated) | · | 13 | · | · | ·
Cc1ccc(C(=O)c2c(C)oc3c2C(=O)C(=O)c2ccccc2-3)cc1 | -13 | 31 | 13 | -63* | -16
COc1cc2c(cc1OC)C(=Cc1ccc(N(C)C)cc1)C=C2 | 21 | 0 | 14 | -1 | 33*
COc1cc(C(=O)N2CCN(c3ncccn3)CC2)cc(Cl)c1OC | · | -19 | · | · | ·
COc1ccc2cc3cc(C(=O)NCCN4CCc5ccccc5C4)oc3nc2c1 | -12 | 4 | ? | 3 | -13
CCOC(=O)c1cnc2ccc(OCC)cc2c1N(C)Cc1ccccc1 | 10 | 9 | 8 | -3 | 68*
CC(=O)c1sc2nc(SCC(=O)NCCc3ccccc3)[nH]c(=O)c2c1C | -17 | 0 | -9 | -1 | 3
CCOc1ccc(CNC(=O)c2ccc(-c3nc(CS(=O)(=O)c4ccccc4)c(C)o3)cc2)cc1 | · | -35* | · | -1 | -16
CCCn1c(NC(=O)c2oc3ccccc3c2COC)nc2ccccc21 | · | 5 | · | · | ·
CC1(NC(=O)/C=C/c2nc3ccccc3s2)CCS(=O)(=O)C1 (configuration not stated) | -56* | -3 | 9 | -19 | 1
Cc1cccc(NC(=O)Cn2cnc3sc(C)c(S(=O)(=O)N4CCC(C)CC4)c3c2=O)n1 | · | -12 | 49 | 7 | 35*
O=C(Nc1cc(S(=O)(=O)N2CCCCC2)ccc1N1CCCCC1)c1cc(=O)c2ccccc2o1 | · | 3 | · | · | ·
COc1cccc(NC(=O)C(=O)N/N=C/c2cc(C)n(-c3ccc(Cl)c(Cl)c3)c2C)c1 | · | 5 | -94* | -7 | -9
COc1ccc(-c2nc3n(n2)C(c2ccncc2)C(C(N)=O)=C(C)N3)cc1 (configuration not stated) | -3 | -4 | -59* | -4 | -3
COC(=O)c1[nH]c2ccc(F)cc2c1NC(=O)CCN1CCC(C(N)=O)CC1 | · | 9 | · | · | ·
COc1cc(CN2CCC(C(=O)N3CCN(c4ccccc4F)CC3)CC2)cc(OC)c1OC | 4 | -16 | -53* | 2 | -6
SMILES | PI5P4K alpha inh | LDHA inh | D3 antag | PI4K2A block | DRD3 agonist
CN(C)CCC(=O)C(Cc1ccccc1)c1ccccc1 (configuration not stated) | -5 | -7 | -112* | 30 | -13
COc1ccc(S(=O)(=O)NCCc2csc(-c3cccc(F)c3)n2)cc1C | · | -6 | · | · | ·
O=C(OCc1ncc(-c2ccccc2)o1)c1cncc(Br)c1 | · | -10 | · | · | ·
Cc1sc(NC(=O)CC2(CC(=O)O)CCCC2)c(C(N)=O)c1-c1ccc(C(C)C)cc1 | · | -11 | · | · | ·
Cc1ccc2nc(N3CCN(c4ccc(F)cc4)CC3)c3nnnn3c2c1 | · | 5 | · | -6 | 30
Cc1cc(SCC(=O)Nc2sccc2C(N)=O)nc2ccccc12 | · | 4 | · | · | ·
O=S1(=O)c2ccc(Br)cc2OC[C@@H](Cc2ccccc2)N1Cc1cn(CCC2OCCO2)nn1 | · | · | · | 3 | ·
Cc1ccc(Cn2c(=O)c3ccc(C(=O)NC4CCCC4)cc3n3c(=O)[nH]nc23)cc1 | · | 3 | · | · | ·
CC(=O)n1cc([C@H]2C=C(C(=O)N3CCN(Cc4ccccc4)CC3)O[C@@H](OCCCCO)C2)c2ccccc21 | 3 | 5 | 0 | -3 | 11
CCN1CCN(c2ncnc3c2c(-c2ccccc2)cn3-c2ccc(F)cc2)CC1 | 4 | -3 | -55* | 0 | -21
COc1ccccc1NCc1nc2ccccc2n1C | · | · | · | -4 | ·
O=C(NCCc1c[nH]c2ccccc12)C(=O)NCC(c1ccco1)N1CCN(c2ccccc2)CC1 (configuration not stated) | 2 | 1 | 12 | -3 | 41*
Cc1cc(C(=O)OCC(=O)Nc2ccccc2C(C)C)c2ccccc2n1 | · | -40* | · | · | ·
CC(=O)C(=Cc1ccc(-c2ccccc2)cc1)C(=O)c1ccccc1 | -1 | 0 | -53* | 15 | -10
CN1CCN(S(=O)C23CC4CC(CC(C4)C2)C3)CC1 (configuration not stated) | · | -1 | -89* | -5 | -16
O=C(Nc1nc2c(F)cccc2s1)c1ccc([N+](=O)[O-])o1 | -3 | -10 | ? | -3 | -7
N#CCn1cnc2sc(-c3ccccc3)cc2c1=O | -52* | 4 | -1 | 6 | 1
Cc1ccc2nc(-c3cccc(SC4CCCCC4)c3)c(NC3CCCCC3)n2c1 | 0 | 1 | 24 | 0 | 2
C#CCOCCOCCOCCNc1nc(N2CCN(C(=O)CCCCCCCCCCNC(=O)Cn3cc(CCCCCN)nn3)CC2)nc(N2CCN(C(=O)CCCCCCCCCCNC(=O)[C@H](CO)n3cc(CCCCCN)nn3)CC2)n1 | -58* | 2 | -2 | -3 | -5
CCC(C)Nc1ccc(NC(C)CC)cc1 (configuration not stated) | -26 | 5 | -51* | -16 | 0
CSCc1nnc(SCC(=O)c2[nH]c(C)c(C(C)=O)c2C)o1 | · | 6 | · | · | ·
CCOC(=O)CSc1ncnc2c1sc1nc(N3CCOCC3)c3c(c12)CCCC3 | -10 | -4 | -4 | 4 | 61*
Cc1ccc(N2C(=O)c3ccccc3C2=O)c(C)c1 | · | -1 | · | · | ·
Nc1ccc(C(O)c2ccccc2)cc1 (configuration not stated) | · | -4 | · | · | ·
COc1ccc(CSCC(=O)N/N=C/c2ccc(OCC(=O)N3CCCCC3)cc2)cc1 | · | -1 | -56* | -2 | 8
SMILES | PI5P4K alpha inh | LDHA inh | D3 antag | PI4K2A block | DRD3 agonist
COc1ccc(CCN(C)CC(O)COC(c2ccc(F)cc2)c2ccc(F)cc2)cc1OC (configuration not stated) | 16 | 0 | -61* | 13 | -20
Cc1ccccc1CN1CCN(S(C)(=O)=O)CC1 | 12 | -13 | ? | -6 | -2
O=[N+]([O-])c1ccc(/C=C/c2ccccc2)cc1 | · | 3 | · | · | ·
CCN(CC1CCCN(CCc2cccc(F)c2)C1)C(=O)c1ccoc1C (configuration not stated) | 3 | 2 | -51* | -4 | -5
c1ccc2c(c1)Cn1c-2nc2ccccc21 | ? | -3 | 7 | -53* | -1
Cc1c(C(=O)Nc2nc(-c3ccccn3)cs2)oc2ccccc12 | -59* | -8 | -13 | -10 | -5
